Assay results published in PubChem BioAssay AID1053144 (Broad Institute, 2014).
Among all 3,400 compounds or so, about 160 (4.7%) were called active.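 Rule for the calls: active = fitted curve reaches 30% activation at a concentration no higher than the top valid tested dose, luminescence rising; inconclusive = no clear call, values can overlap the other calls; inactive = signal moving opposite to the expected increase, plus the rest.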 The list is a sample of the results. Results with a measured potency or affinity are listed apart.

Test: Wnt/beta-catenin signaling activators, dose response, cell-based, iPS-derived NPC, luciferase, Wnt3a, cherry-pick (AID 1053144);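 note: Wnt3a stimulus is conditioned medium from Wnt3a-transfected mouse L cells at 5% in well; 0% = neutral control wells and 100% = CHIR-99021 positive control wells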
Conditions: NPC TCF/LEF luciferase reporter, Wnt3a EC25, 24 h; series mostly up to 26 µM; activation: at the top concentration

activation, inactive:
CCCOc1ccc(-c2csc3nc[nH]c(=O)c23)cc1 4.45%, COc1ccc2cc(CCNC(=O)c3cccs3)c(=O)[nH]c2c1 9.16%, COc1ccc2[nH]c(-c3ccccc3)cc2c1 6.06%, Cc1ccc(CONC(=O)c2ccc(C)cc2)cc1 8.43%, Nc1ccc(N=Nc2ccccc2)c(N)n1 12.5%, COc1ccc(N=Nc2ccc(N)nc2N)cc1 12.9%, CCOC(=O)C1(Cc2ccccc2)CCCN(C(=O)COc2ccccc2OC)C1 (stereo not given) 9.49%, Cn1c(SCC(=O)c2ccccc2)nnc1-c1ccccn1 11.4%, Cn1c(SCc2ccccc2F)nnc1-c1ccccn1 13.6%, Cc1ccc(NC(=O)C(=O)NCCCN2CCCC2=O)cc1 6.01%, COc1cccc2cc(-c3nc4ccccc4o3)c(=O)oc12 6.12%, COc1ccc2oc(=O)c(-c3nc4ccccc4o3)cc2c1 16.9%, N/C(=N\OC(=O)c1cccs1)c1ccc(Cl)cc1 10.6%, O=C(Nc1ccccc1)Nc1nnc(-c2ccccc2)s1 8.64%, COc1ccc(C(C(=O)NC2CCCC2)n2c(C3CCN(C(C)=O)CC3)nc3ccccc32)cc1 (stereo not given) 16.6%, c1ccc2c(c1)Cc1cc3ccccc3nc1-2 15.7%, O=C(O)c1ccc2c(c1)C(=O)N(c1ccc(C(=O)OCC(=O)c3ccccc3)cc1)C2=O 7.5%, O=C(/C=C/c1ccc(N2CCOCC2)cc1)c1ccccc1 5.79%, CCC(C)C(=O)Nc1nc2ccc(OC)cc2s1 (stereo not given) 11.1%, CC(=O)Nc1nonc1NC(=O)c1ccc(C(C)(C)C)cc1 6.59%, CCCCn1c(CN2CCN(C(=O)OCC)CC2)nc2c1c(=O)n(C)c(=O)n2C 1.14%, Cc1ccc(-c2noc(-c3ccccc3F)n2)cc1 7.61%, Fc1ccccc1-c1nc(-c2ccccc2)no1 4.1%, Cc1ccc(OCc2cc(C(=O)NCC(C)(C)N3CCOCC3)no2)cc1C 13.3%, NC(=O)CSc1nnc(NC(=O)c2ccc3ccccc3c2)s1 8.39%, CC1CCN(C(=O)CSc2nc3ccccc3s2)CC1 7.04%, NC(=O)c1c(NC(=O)c2ccccc2)sc2c1CCC2 9.7%, CC1CCC2(CC1)NC(=O)N(CC(=O)Nc1sc3c(c1C(N)=O)CCC3)C2=O (stereo not given) 5.23%, CN1CCN(c2ccc(NC(=O)c3ccc(-c4ccccc4F)o3)cc2)CC1 13.4%, Cn1c(SCC(=O)c2ccccc2)nnc1-c1ccc(O)cc1 13%, CCn1c(SCC(=O)c2ccccc2)nnc1-c1cnccn1 9.13%, O=C(Nc1nnc(C2CCCCC2)s1)c1cccs1 4.29%, Cc1ccnc(N/C=C/C(=O)c2ccc(Br)cc2)c1 3.27%, Cc1nc2ccc(-c3nc4cc(N)ccc4o3)cc2[nH]1 3.55%, Nc1ccc(-c2nc3ccc([N+](=O)[O-])cc3[nH]2)cc1 18.3%, CCCOc1ccc(C(=O)Nc2ccc3c(c2)OCO3)cc1 13.3%, CC1CCC(NC(=O)c2cccn2C)CC1 (stereo not given) 2.89%, C=C(C)CNC(=O)CCc1nnc(Cc2cccc(C(F)(F)F)c2)o1 17%, O=C(COc1ccc2c(c1)OCO2)Nc1ccccc1F 8.94%, O=C(NCC(c1ccco1)N1CCCC1)c1cc(=O)[nH]c2ccccc12 (stereo not given) 0.695%, O=C(O)c1ccccc1SCc1cn2cc(Cl)ccc2n1 9.86%, CCOC(=O)/C(=C/c1ccc(OC(=O)c2ccncc2)cc1)C(C)=O 2.42%, CN1CCSc2ccc(C(=O)Nc3ccc(Cl)cc3)cc21 12.8%, COc1ccc(NC(=O)c2ccc3c(c2)N(C)CCS3)cc1 8.32%, Cc1ccc2c(c1)c1c(n2C)-c2[nH]ncc2CC1 8.88%, COC(=O)c1nn(-c2ccc(C)cc2)c2nnc(Cc3ccccc3)c(=O)n12 1.09%, O=C(Nc1ccc(Cl)cc1)c1ccco1 6.38%, COC(=O)c1ccc(NC(=O)c2ccco2)cc1 24.7%, COc1ncccc1-c1nnn(-c2ccccc2)n1 8.3%, CC(=O)NC(CC(=O)NNC(=O)COc1c(C)cccc1C)c1ccccc1 (stereo not given) -0.753%, Cc1cc(NC(=O)c2ccccc2)ncc1NC(=O)c1ccco1 6.34%, CSc1nccc(N/N=C/c2ccccc2)n1 9.49%, O=C(c1cc(-c2ccccc2)on1)N1CCCCCC1 13.4%, O=c1c2ccccc2oc2ccc(NCCCn3ccnc3)cc12 0.761%, O=C(NC1CCCC1)c1cc(-c2ccc(Cl)cc2)on1 13.5%, O=C(NC1CCCCC1)c1cc(-c2cccs2)on1 6.56%, O=C(NCc1cccs1)c1cc(-c2ccc(O)cc2)on1 9.8%, COc1ccc(C(=O)c2c[nH]c(C(=O)NCCCn3ccnc3)c2)cc1 2.91%, CC(C)(C)c1cccc(N/C(=C\C(=O)c2ccccc2)c2ccccc2)c1 -2.87%, CC(=O)c1ccc(OCc2ccccc2)c(C)c1O 6.75%, O=C(Nc1nnc(-c2ccco2)s1)C1CC1 4.36%, COc1cccc(N=c2oc3ccccc3cc2-c2nc3ccccc3[nH]2)c1 -4.17%, O=C(Nc1ccc(Br)cn1)c1ccc(Cl)s1 2.47%, Cc1cc(C(=O)Nc2ccc(Br)cn2)sc1C 8.02%, CC(=O)c1cc(F)ccc1OCC(=O)Nc1ccc2c(c1)OCO2 8%, O=S(=O)(c1cccs1)N1CCCc2cccc(O)c21 8.4%, COc1cccc(OCc2cc(C(=O)N3CCN(c4ccccc4OC)CC3)no2)c1 6.95%, O=C(O)COn1c(-c2ccccc2)nc2ccc([N+](=O)[O-])cc21 8.93%, Cc1ccnc(SCc2cc(=O)c(OC(=O)c3ccc(Br)o3)co2)n1 7.99%, O=C(/C=C/c1ccc2c(c1)OCO2)c1ccc[nH]1 6.1%, O=C(/C=C/c1ccccc1)NC(=O)c1ccccc1O 5.83%, O=C(/C=C/c1cc2ccccc2o1)c1ccccc1O 9.57%, COc1ccc(/C=C/C(=O)c2cc3c(cc2N)OCO3)cc1 6.99%, O=C(N/N=C/c1ccc(N2CCOCC2)cc1)c1cccs1 8.99%, CCc1sc(C(=O)N2CCc3ccccc32)cc1C 3.85%, CC(C)[C@H](NC(=O)OCc1ccccc1)C(=O)OCC(=O)c1ccccc1 4.59%, COc1cc(/C=C/C(=O)N2C(=O)c3cccc(N)c3C2=O)cc(OC)c1OC -6.94%, Cc1ccc(NC(=O)c2ccccc2NC(=O)Cc2ccccc2)cc1 7.38%, Cc1cnc(C(=O)Nc2ccc(C(C)C)cc2)cn1 12.2%, COc1ccc(NC(=O)c2cc3ccccc3cc2O)cc1 12.5%, COc1cc2ccccc2cc1C(=O)Nc1ccc(O)cc1 8.68%, Cc1cc(C)n(-c2nnc3c4ccccc4n(C)c3n2)n1 16.2%, O=C(Nc1ccc2c(c1)OCO2)c1ccc(CO)cc1 6.96%, CCOC(=O)CSc1nc2ccccc2c(=O)n1NC(=O)c1ccccc1 15%, c1cncc(CSc2ccc(-c3ccc4c(c3)OCO4)nn2)c1 7.68%
